Assay outcomes (PubChem)
Shown is part of a subset that was picked to be rich in hits.
SF1 inhibitor: inhibitors of human SF-1, primary screen, cell-based, CHO-K1, Gal4-SF-1 LBD, luciferase luminescence. Steroidogenic factor 1 (Homo sapiens), Q13285. inhibition, % at 10 µM. CHO-K1 Gal4-SF-1 LBD luciferase reporter. 65,000 compounds, 0.55% hits;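 active means inhibition above the mean inhibition of all tested compounds plus 3 SD, cut at about 48% in these data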;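 further: 0% = SF-1 transfected cells with DMSO and 100% = mock-transfected cells lacking SF-1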
Target sequence (Q13285 whole entry, looked up, the tested form may be a part): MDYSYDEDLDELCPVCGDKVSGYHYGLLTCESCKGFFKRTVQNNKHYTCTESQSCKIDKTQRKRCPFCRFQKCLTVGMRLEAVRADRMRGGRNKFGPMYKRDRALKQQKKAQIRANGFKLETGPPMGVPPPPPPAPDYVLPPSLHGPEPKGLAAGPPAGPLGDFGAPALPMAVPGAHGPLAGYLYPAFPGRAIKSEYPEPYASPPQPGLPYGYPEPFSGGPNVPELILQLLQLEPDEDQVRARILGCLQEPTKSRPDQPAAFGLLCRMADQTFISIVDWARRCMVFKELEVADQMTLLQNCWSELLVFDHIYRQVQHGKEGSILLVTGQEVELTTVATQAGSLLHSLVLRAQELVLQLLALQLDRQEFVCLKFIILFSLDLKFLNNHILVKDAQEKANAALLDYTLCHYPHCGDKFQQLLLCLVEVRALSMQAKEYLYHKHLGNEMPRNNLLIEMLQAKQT
Starred values were filed as active, the others as inactive.

For COc1ccc(C(CCc2ccc(C)o2)NC(=O)Nc2ccc(OC)cc2OC)cc1 (configuration not stated) the results were SF1 inhibitor 6.
Screening N#C/C(C(=O)c1ccccc1)=C1/CCCCCN1 returned SF1 inhibitor -61.
O=C(Nc1ccc2c(c1)OCO2)c1c(Cl)nc2sccn12 was read as SF1 inhibitor -66.
`Cc1ccc2nc(-c3ccccc3)cn2c1` gave SF1 inhibitor 89*.
CCCCS(=O)(=O)/C=C\C=C/S(=O)(=O)CCCC was read as SF1 inhibitor 96*.
C=CCn1c(C)cc(C(=O)CSc2nnc(Cc3ccccc3)o2)c1C was read as SF1 inhibitor -14.
Screening Cc1ccccc1-n1c(=O)cc(N2CCCCCC2)[nH]c1=O returned SF1 inhibitor -7.
For CCN(CC)S(=O)(=O)c1ccc2oc(C(=O)NCC3COc4ccccc4O3)c(C)c2c1 (configuration not stated) the results were SF1 inhibitor 6.
COc1ccc(CCNS(=O)(=O)c2ccccc2)cc1OC was read as SF1 inhibitor 13.
For CCOC(=O)c1nc2nc(C)c(Cl)c(=O)n2[nH]1 the results were SF1 inhibitor 7.
For CCOc1cc(CNC(=O)CN2C(=O)c3ccccc3S2(=O)=O)ccc1OC the results were SF1 inhibitor 9.
For Cc1nn(Cc2c(Cl)cccc2Cl)c(C)c1NC(=O)c1cc(C(C)C)on1 the results were SF1 inhibitor -19.
O=c1cc(CSc2nnc(-c3ccccc3)o2)c2ccccc2[nH]1 was read as SF1 inhibitor 8.
For CCOc1ccc(-c2nc(CSCC(=O)NCc3ccco3)c(C)o2)cc1 the results were SF1 inhibitor 94*.
CC1CCCN(Cc2nc3c(c(=O)n(C)c(=O)n3C)n2CCCc2ccccc2)C1 (configuration not stated) was read as SF1 inhibitor 14.
Screening CCCOc1ccc(-c2nnc(-c3ccco3)o2)cc1 returned SF1 inhibitor 64*.
For CCn1c(SCc2cccnc2)nnc1-c1c[nH]c2ccccc12 the results were SF1 inhibitor 1.
For COC(=O)c1ccc(Oc2cc(C)nc(SC)n2)cc1 the results were SF1 inhibitor -71.
Screening FC(F)(F)c1cnc(Nc2ccc(N3CCOCC3)cc2)c(Cl)c1 returned SF1 inhibitor 4.
For CC(=O)c1cccc(NC(=O)c2cc(C(C)C)on2)c1 the results were SF1 inhibitor -74.
For Cc1ccc(-c2csc3ncnc(Sc4nnc(CN5CCCCCC5=O)o4)c23)cc1 the results were SF1 inhibitor 71*.
N#CC(C#N)=c1ccc2c(c1)NC1(CCCCC1)N=2 was read as SF1 inhibitor 65*.
CN=c1scc(C)n1/N=C/c1ccc(O)cc1 was read as SF1 inhibitor 25.
For Cn1c(=O)c2cc(S(=O)(=O)NCCC(=O)NCCC3=CCCCC3)ccc2n(C)c1=O the results were SF1 inhibitor 12.
Cn1cnnc1SCc1ccc(C#N)cc1Cl was read as SF1 inhibitor 14.
Screening COc1nc(Nc2nc3ccccc3c(=O)[nH]2)nc2ccc(C)cc12 returned SF1 inhibitor 76*.
COc1ccc(CCC(=O)Nc2ccc(-c3noc(-c4ccc(OC)c(OC)c4)n3)cc2)cc1 was read as SF1 inhibitor -75.
`COC(=O)c1ccc(CSc2nnnn2-c2ccccc2)o1` gave SF1 inhibitor 6.
CCn1c(SCC(=O)c2ccc3c(c2)OCCO3)nnc1C(C)C was read as SF1 inhibitor -18.
Screening CC(=O)c1cccc(-n2nnnc2SCC(=O)N2CCCC2)c1 returned SF1 inhibitor 2.
Screening COc1cc2c(cc1NC(=O)c1cncc(Br)c1)oc1ccccc12 returned SF1 inhibitor -2.
COc1ccc(N2C(=O)CC(c3ccc(OC(C)C)cc3)C2=O)cc1 (configuration not stated) was read as SF1 inhibitor 1.
For CC(=O)c1cnc2cc(-c3ccccc3)nn2c1C the results were SF1 inhibitor -50.
Screening CC1(C)Cc2c(c(-c3ccccc3)nc(N3CCCC3)c2C(N)=O)CO1 returned SF1 inhibitor 8.
For CN(CC1CCCO1)S(=O)(=O)c1ccc(C(=O)Nc2nc(-c3ccccn3)cs2)cc1 (configuration not stated) the results were SF1 inhibitor 70*.
Screening O=C(COC(=O)c1ccc(S(=O)(=O)N2CCOCC2)cc1)NC1CCCCCC1 returned SF1 inhibitor 3.
For COc1ccc2c(c1OC)C(=O)N(c1cccc(C(F)(F)F)c1)C2 the results were SF1 inhibitor -59.
For c1ccn2c(SCc3cn4ccsc4n3)nnc2c1 the results were SF1 inhibitor -71.
Screening COc1cccc(-c2nnc(SCC(=O)OC(C)C)n2Cc2ccco2)c1 returned SF1 inhibitor 15.
For O=C(CCN1C(=O)C2CC=C(Cl)CC2C1=O)N1CCCCC1 (configuration not stated) the results were SF1 inhibitor -3.
Screening Nc1ncnc2c1ncn2C1CCC(CO)C(O)C1 (configuration not stated) returned SF1 inhibitor -1.
O=C(Nc1cccc2ccccc12)c1cnccn1 was read as SF1 inhibitor -63.
CCCn1nc(Oc2nc(SC)nc(N(C)C)n2)ccc1=O was read as SF1 inhibitor -8.
CCC(CC)C(=O)NCCc1cc2ccc(C)c(C)c2[nH]c1=O was read as SF1 inhibitor 4.
`O=C(Cc1ccc(Cl)cc1)Nc1ccc(-c2nnc(-c3ccco3)o2)cc1` gave SF1 inhibitor 53*.
For COc1ccc(-c2nc(CS(=O)CC(=O)N3CCCC3)c(C)o2)cc1 (configuration not stated) the results were SF1 inhibitor 3.
Screening Cn1c(SCC(=O)Nc2ccc3c(c2)OCCO3)nnc1-c1ccco1 returned SF1 inhibitor -16.
`CCOC(=O)N1CCC(Nc2nc3ccccc3nc2NS(=O)(=O)c2ccc(Cl)cc2)CC1` gave SF1 inhibitor -54.
Screening COc1ccc(-c2nc(C)c(C(C)=O)n2O)cc1OC returned SF1 inhibitor 10.
O=c1c2ccccc2nc2sc3ccccc3n12 was read as SF1 inhibitor -57.
`CC(C)Sc1nnc(Nc2ccccc2)s1` gave SF1 inhibitor -106.
`COc1ccc(C(=O)CSc2nc3nc(C)cc(C)n3n2)cc1OC` gave SF1 inhibitor 4.
`O=C(CNc1ccc(Oc2ccccc2)cc1)N1CCOCC1` gave SF1 inhibitor -10.
`O=C(COc1ccccc1Cl)Nc1ccc(Cl)cn1` gave SF1 inhibitor -74.
CS(=O)(=O)N1CCC(C(=O)NCc2ccco2)CC1 was read as SF1 inhibitor 10.
`c1ccc(-c2cn3nc(-c4ccccc4)sc3n2)cc1` gave SF1 inhibitor 51*.
`CCOC(=O)N1CCN(C(=O)c2ccc3c(SCC(=O)O)c4c(nc3c2)CCC4)CC1` gave SF1 inhibitor 10.
For Cc1ccc(NC2=NC(c3ccc(C)cc3)n3c(nc(C)cc3=O)N2)cc1 (configuration not stated) the results were SF1 inhibitor -11.
`NC(=O)CSc1nnc(-c2ccoc2)o1` gave SF1 inhibitor 5.
For C=CCn1c2ccccc2c2nnc(SCCCn3c(=O)[nH]c4ccccc43)nc21 the results were SF1 inhibitor 6.
CCCC1C(c2ccc(OC)cc2)C(C#N)(C#N)C2(C#N)CC1(N)NC2=O (configuration not stated) was read as SF1 inhibitor -8.
`CCCCN(CC)CCNS(=O)(=O)c1ccc2c(c1)oc(=O)n2C` gave SF1 inhibitor -5.
